Structures are written as SMILES. A number with no mark means an inactive call. No rule for the calls is given here.

The subject of the assay is Aerobactin synthetase IucA (Klebsiella pneumoniae, hypervirulent). In words: IucA enzyme inhibition, biochemical, LOPAC library, absorbance readout (AID 1346212).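 Also: 100% = no compound wells and 0% = no enzyme wells.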 Conditions: IucA enzyme assay, absorbance (OD) readout; hits give low values;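 tested at 8 µM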.
Consider `C[C@]12CCC(=O)C=C1CC[C@@H]1[C@@H]2C(=O)C[C@@]2(C)[C@H]1CC[C@]2(O)C(=O)CO`, for which the remaining activity – broadly, the signal under treatment as a percentage of the control signal – is 105%.

For `C=C(C)C1CC=C(C(=O)O)CC1` (centres undefined), the remaining activity is 82.4%. The figure for `COc1cccc2c1[C@@H]1CN(CCCCn3c(=O)[nH]c4c(sc5ncc(-c6ccccc6)nc54)c3=O)C[C@@H]1CO2` is 98.2%; for `COc1ccc(C(=O)NCc2cccnc2)cc1C(=O)NCc1cccnc1` it is 103%; for `[N-]=[N+]=Nc1ccc(C(=O)CSC[C@H](NC(=O)CC[C@H](N)C(=O)O)C(=O)NCC(=O)O)cc1` it is 116%. Consider `COC(=O)C(C)(N)Cc1ccc(O)cc1` (centres undefined), for which the remaining activity is 114%.

For `CC(C)(C)c1ccc(S(=O)(=O)/C=C/C#N)cc1`, the remaining activity is 119%.

As to `COc1cccc(OC)c1OCCNCC1CSc2ccccc2O1` (centres undefined), the remaining activity was 114%. The figure for `C[C@@]12C(=O)OC(=O)[C@]1(C)[C@H]1CC[C@@H]2O1` is 118%.

Regarding `CC(C)(C)c1onc(OCP(=O)(O)O)c1CC(N)C(=O)O` (centres undefined), the remaining activity is 112%. The figure for `CCNC(=O)[C@H]1O[C@@H](n2cnc3c(N)nc(NCCc4ccc(CCC(=O)O)cc4)nc32)C(O)[C@H]1O` (some centres undefined) is 109%; for `COCCOC(=O)C1=C(C)NC(C)=C(C(=O)OC/C=C/c2ccccc2)C1c1cccc([N+](=O)[O-])c1` (centres undefined) it is 99.8%. The figure for `Cc1cc(NC(=O)Nc2ccc3c(ccn3C)c2)sn1` is 122%; for `COC(=O)[C@@H]1[C@H]2C[C@H]3c4[nH]c5ccccc5c4CCN3C[C@@H]2CC[C@@H]1O` it is 124%. Consider `N[C@@H](Cc1ccc(O)c(I)c1)C(=O)O`, for which the remaining activity was 121%. Then `CC(N)(Cc1ccc(O)cc1)C(=O)O` (centres undefined), with 106%; and `C[C@@H](N)C1CCC(C(=O)Nc2ccncc2)CC1` (some centres undefined), with 107%; and `Nc1ncnc2c1ncn2C1CCCO1` (centres undefined), with 75.8%. Then `Nc1nc2c(ncn2COC(CO)CO)c(=O)[nH]1`, with 111%; and `Nc1nc(N)c2nc(CNc3ccc(C(=O)N[C@@H](CCC(=O)O)C(=O)O)cc3)cnc2n1`, with 112%; and `CCCCCCCCCCCCCCCCCCNC(=O)OCC(COP(=O)([O-])OCC[n+]1ccsc1)OC` (centres undefined), with 126%. As to `CCCCC#Cc1nc(N)c2ncn([C@@H]3O[C@H](C(=O)NCC)[C@@H](O)[C@H]3O)c2n1`, the remaining activity was 96.4%. As for `S=C(S)N1CCCC1`, the remaining activity was 83.6%.

With `N#Cc1cc2nc(O)c(O)nc2cc1[N+](=O)[O-]`, the remaining activity was 86.8%. Then `Cc1oncc1C(=O)Nc1ccc(C(F)(F)F)cc1`, with 110%; and `CC1CNCCN1S(=O)(=O)c1cccc2cnccc12` (centres undefined), with 95.7%. Then `NO`, with 100%. Then `c1ccc(C(NCCNC(c2ccccc2)c2ccccc2)c2ccccc2)cc1`, with 117%; and `C[C@H](O)C(=O)C1=Nc2c(nc(N)[nH]c2=O)NC1`, with 109%; and `COc1cc2c(cc1OC)-c1cc(=Nc3c(C)cc(C)cc3C)n(C)c(=O)n1CC2`, with 97.5%. In the case of `C#CCN1C(C)=C(C(=O)OC)C(c2cccc([N+](=O)[O-])c2)C(C(=O)OCC)=C1C` (centres undefined), the remaining activity was 112%.

With `CCCOC(=O)c1c(-c2ccccc2)nc(CC)c(C(=O)SCC)c1CCC`, the remaining activity is 106%. For the molecule `CCCCCCCCCCCCCCCCCC(=O)OC(CC(=O)O)C[N+](C)(C)C` (centres undefined), the remaining activity was 96.1%. Then `CCCCCCCCCCCCCCCCCC(=O)NCC(COP(=O)([O-])OCC[N+](C)(C)C)OCC` (centres undefined), with 97.5%. Then `O=C(c1cc(O)c(O)c([N+](=O)[O-])c1)c1ccccc1F`, with 104%; and `OC[C@H]1O[C@@H](n2cnc3c(NC4CCCCC4)ncnc32)[C@H](O)[C@@H]1O`, with 93.2%. The figure for `Oc1ccc(C2CNCc3sccc32)cc1O` (centres undefined) is 99.3%. With `O=c1onc2cnc3ccccc3n12`, the remaining activity was 112%.

`CCCC1O[C@@H]2C[C@H]3[C@@H]4CCC5=CC(=O)C=C[C@]5(C)[C@H]4[C@@H](O)C[C@]3(C)[C@]2(C(=O)CO)O1` (some centres undefined): the remaining activity was 115%.

The record behind these values is PubChem BioAssay.
